Test results: PubChem BioAssay AID463173 (ICCB-Longwood Screening Facility, Harvard Medical School, 2010)
The campaign covered roughly 52,000 compounds. About 1,700 (3.3%) were called active. Shown is part of a subset that was picked to be rich in actives. Values without a mark were called inactive. Cut-off read from the data, not from the text of the source: active = survival mostly below about 52% (no sharp cut-off); inactive = mostly above about 56%.

These molecules were tested on Wild type (assay: S. aureus survival, RN4220 and DeltatarO strains – OD600, teichoic acid synthesis inhibitors, primary screen (AID 463173)). Details: S. aureus RN4220 wild type/DeltatarO growth, OD600, 18 h, stronger effect = lower value, screened at 18.75 µg/mL (by protocol).
In the case of `O=S(=O)(c1ccc(-c2csc(=Nc3ccc(F)cc3)n2CCCCCCO)cc1)N1CCCC1`, the survival was 55%.
In the case of `Cc1ccn2c(Nc3ccccc3C)c(-c3ccc(N4CCOCC4)cc3)nc2c1`, the survival was 113%.
For `Cc1ccc(N2CCN(Cc3nnc(-c4ccccc4F)o3)CC2)c(C)c1`, the survival was 15% (active).
In the case of `CCc1ccc(NC(=O)C(=O)NCC(c2cccnc2)N2CCN(C)CC2)cc1` (stereo not drawn), the survival was 111%.
`CCCSCCCNC(=O)c1cc2n(n1)CCCN(Cc1ccc(C)cc1)C2=O` showed a survival of 113%.
In the case of `CCOc1ccc(-c2cc3nc(C4CCN(C(=O)OC(C)(C)C)CC4)c(C(=O)Nc4ccc(C)c(F)c4)cn3n2)cc1`, the survival was 86%.
For `COc1ccc(CN(CCC(c2ccc3c(c2)OCO3)c2ccccc2OC)C(C)=O)cc1` (stereo not drawn), the survival was 8% (active).
With `CCOc1ccc(NC(=O)C(=O)NCCc2csc3nc(-c4ccccc4F)nn23)cc1` the survival was -3% (active).
Molecule `CC(=O)Nc1c(C)nn(-c2ccccc2)c1N1CCC(C(=O)Nc2ccc(F)cc2Cl)CC1` has a survival of 60%.
With `COc1ccc(-c2nc3ccccc3o2)cc1NC(=O)c1ccc(-c2ccc(Br)cc2)o1` the survival was 73%.
In the case of `CCOC(=O)c1ccccc1NS(=O)(=O)c1c(-c2ccc(C)cc2)csc1C(=O)OC`, the survival was 134%.
Work on `COc1ccc(Nc2cc(C(=O)NCc3ccccc3)c3ccccc3n2)cc1OC` yielded a survival of 83%.
Work on `CC(C)NC(=O)/C=C/c1ccc2c(c1)OCO2` yielded a survival of 110%.
For `COc1ccc(Nc2ncc3c(n2)CCN(Cc2ccc(Br)s2)C3)c(OC)c1`, the survival was 127%.
`COc1ccc(C(=O)Nc2cccc(-c3cn4ccsc4n3)c2)cc1OC` gave a survival of 76%.
With `CCCCn1c(NCc2ccc(N(C)C)cc2)nc2ccccc21` the survival was 70%.
`Cc1sc2ncn(CC(=O)Nc3cccc(C(F)(F)F)c3)c(=O)c2c1S(=O)(=O)N1CCN(C)CC1` gave a survival of 75%.
`COc1ccc(OCC(=O)N2CCN(C(=O)c3ccc(OC)c(OC)c3)CC2)cc1` showed a survival of 134%.
`CCOc1ccccc1NC(=O)N1CCC(N2CCN(Cc3ccccc3)C(=O)C2=O)CC1` showed a survival of 68%.
`COc1ccc(OC)c(CCNC(=O)c2cc3cccc4c3n2CCS4)c1` showed a survival of 71%.
With `N#Cc1ccccc1Cn1c(SCC(=O)NCc2ccccc2)nc2ccccc21` the survival was 75%.
`COc1ccc(/C=C/c2noc(-c3ccccc3O)n2)cc1OC` showed a survival of 136%.
With `Cc1cccc(NC(=O)C(Cc2ccccc2)n2cccc2)c1C` (stereo not drawn) the survival was 84%.
In the case of `COc1ccc(NC(=O)c2cc(C(C)=O)n3ccccc23)cc1Cl`, the survival was 87%.
With `CCCN(CCC)CC(O)Cn1cc(/C=C/C(=O)c2ccc(C)cc2)c2ccccc21` (stereo not drawn) the survival was -1% (active).
With `CCOc1ccc(-c2nnc(SCC(=O)Nc3cccc(OC)c3)nc2-c2ccc(OCC)cc2)cc1` the survival was -3% (active).
`CC(C)(C)OC(=O)N1CCC(c2c(C(=O)NCCN3CCOCC3)cnn2-c2ccc(F)cc2F)CC1` was tested, and the survival was -3% (active).
Work on `CC(C)OCCCn1c(SCC(=O)c2ccccc2)nc2c(sc3ccccc32)c1=O` yielded a survival of 72%.
Molecule `CCn1c(SCC(=O)N(C2CCCCC2)C2CCCCC2)nnc1C(C)C` has a survival of 100%.
Molecule `CC(C)(C)OC(=O)N1CCC(c2c(C(=O)N3CCN(c4ccccn4)CC3)cnn2-c2ccccc2Cl)CC1` has a survival of 53%.
Molecule `COc1ccc(-c2c3c(=O)n(C)c(=O)n(C)c3c3n2-c2ccccc2NC3c2ccco2)cc1` (stereo not drawn) has a survival of 57%.
For `Cn1cc(S(=O)(=O)N2CCCCCC2)cc1C(=O)N1CCN(c2ccc(F)cc2)CC1`, the survival was 71%.
Work on `CC1CCN(C(c2ccccc2)c2sc3nc(-c4ccco4)nn3c2O)CC1` (stereo not drawn) yielded a survival of 68%.
In the case of `CCc1cccc2c(-c3ccccc3)nc(SCC(=O)Nc3ccc(OC)cc3)nc12`, the survival was 98%.
For `Cc1cc(C)cc(Oc2nc3c(C)cccn3c(=O)c2/C=C(\C#N)c2nc3ccccc3[nH]2)c1`, the survival was 69%.
In the case of `COc1ccc(N2CCN(C(=O)CN(c3cccc(C(F)(F)F)c3)S(C)(=O)=O)CC2)cc1`, the survival was 110%.
Molecule `COc1ccc(-c2nc(CSCC(=O)N3CCN(c4ccccc4)CC3)c(C)o2)cc1` has a survival of 53%.
In the case of `COc1ccccc1CC(=O)Nc1ccc2nc(N3CCC(C)CC3)cc(C)c2c1`, the survival was 71%.
Molecule `CCOC(=O)Cn1c(=O)n(-c2ccccc2OC)c2nc(-c3cccc(F)c3)nc(C(N)=O)c21` has a survival of 57%.
Molecule `Cc1ccc(C2=Nc3ccccc3N(CC(=O)Nc3ccccc3F)C(=O)C2)cc1C` has a survival of 83%.
`Cc1ccc(-c2cnc(NCc3c(F)cccc3Cl)n2C)cc1` was tested, and the survival was -12% (active).
`COc1ccc(C(=O)Nc2nc3ccccc3n2CCOc2ccc(Cl)cc2)cc1` was tested, and the survival was 4% (active).
In the case of `CCCOc1cccc(NC(=O)c2c(-c3ccccc3Cl)noc2C)c1`, the survival was 71%.
With `CCOc1ccccc1C(=O)Nc1c(NC)c2ccccc2oc1=O` the survival was 76%.
`CCOC(=O)c1cc(S(=O)(=O)Nc2cc(C)c(Cl)cc2OC)[nH]n1` was tested, and the survival was 98%.
Molecule `COC(=O)c1cc(NC(=O)[C@H](CCS(C)(=O)=O)N2Cc3ccccc3C2=O)cc(C(=O)OC)c1` has a survival of 87%.
For `Fc1cc(Br)ccc1Nc1c2c(nc3nc(-c4cccs4)nn13)CCCC2`, the survival was 0% (active).
`CNC(=O)C1CCC(Cn2c(=O)c3sccc3n(CC(=O)NCc3ccc(C)cc3)c2=O)CC1` (stereo not drawn) gave a survival of 73%.
Molecule `Cc1cccc(CN2CCN(CC(=O)Nc3c(C)cccc3C)S2(=O)=O)c1` has a survival of 134%.
With `CCNC(=O)C1CCN(c2nc3ccccc3nc2C(F)(F)F)CC1` the survival was 148%.
In the case of `COc1ccc(CCNC(=O)C(=O)NCC(c2ccc3c(c2)OCO3)N2CCOCC2)cc1OC` (stereo not drawn), the survival was 73%.
With `CCN(CC)C(=O)c1cc(-c2ccc(Cl)cc2)on1` the survival was 51%.
Work on `CCOC(=O)c1cccc(NC(=O)c2cc3c(-c4cccc(OC)c4)nn(C)c3s2)c1` yielded a survival of 65%.
Molecule `CCCOc1cccc(C(=O)Nc2ccc(-c3nc4ccccc4s3)c(Cl)c2)c1` has a survival of 65%.
With `COc1ccc2c(C)cc(SCC(=O)Nc3nsc(-c4ccccc4C)n3)nc2c1` the survival was 1% (active).
Work on `CCCCN(C)C(=O)Cn1ncc2c([nH]c3ccc(C)cc32)c1=O` yielded a survival of 81%.
`Cc1nn(C(=O)c2cc3sc(Br)cc3[nH]2)c(C)c1C` showed a survival of 97%.
With `CCOC(=O)c1ccccc1NC(=O)CSc1ncc(CO)n1Cc1ccc(C)cc1` the survival was 90%.
In the case of `Cc1ccc(Nc2c(-c3ccsc3)nc3c(C)cccn23)cc1`, the survival was -3% (active).
For `COCCNC(=O)CSc1c2c(nc3cc(Cl)ccc13)CCCC2`, the survival was 71%.
Work on `Cc1ccc(N2CCN(C(=O)c3cn(C)c4ccc(S(=O)(=O)N5CCC(C)CC5)cc4c3=O)CC2C)cc1` (stereo not drawn) yielded a survival of 126%.
With `Cc1c(Cl)cccc1NS(=O)(=O)c1ccc2[nH]cc(C(=O)NC3CCCC3)c(=O)c2c1` the survival was 11% (active).
In the case of `CC(C)(C)c1ccc(Cn2c(Cc3ccccc3)nc3ccccc32)cc1`, the survival was -1% (active).
Molecule `C=C(C)CSc1nc2sc3c(c2c(=O)n1-c1ccccc1)CCC(C)C3` (stereo not drawn) has a survival of 67%.
`O=C(CSc1nc(-c2ccc(F)cc2)[nH]c1-c1ccccc1)Nc1ccccc1` was tested, and the survival was 70%.
`COc1ccccc1N1CCN(C(=O)c2cc(S(=O)(=O)N3CCC(C)CC3)cn2C)CC1` was tested, and the survival was 0% (active).
`Cc1cc(C)cc(C(=O)N(Cc2nc(-c3ccc(Cl)cc3)no2)C(C)C)c1` was tested, and the survival was 17%.
With `CCOC(=O)c1c(Nc2cccc(O)c2)nnc(-c2ccccc2)c1-c1ccccc1` the survival was 44%.
